Screening results as filed in PubChem BioAssay.
Rows were chosen to be rich in hits. Some 3.8% of all compounds tested hit in one or more screens of this group.
HT1080NT lethal: kills 2HG-producing HT-1080-NT fibrosarcoma cells; HT-1080-NT fibrosarcoma viability, CellTiter-Glo ATP luminescence, 48 h; Potency, µM (titrated, usually from 46.1 µM), for inactives: top-dose activity, negative = less viability, hits mostly cytotoxic; 360,000 compounds, 1.6% hits;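 further: NT is the 2HG producing partner of a matched IDH1 knockdown line; 0% = DMSO-treated cells and -100% = media-only wells without cells; nearly all actives have a fitted effect of over 55% in size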
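Compounds were tested in concentration-response format on HT-1080-NT cells for 48 hours at 37 degrees C. Cell viability came from CellTiter-Glo luminescence; curves were classified by r2, response magnitude and activity.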
TGFb SMAD3 inh: TGF-b pathway inhibition; HepG2 CAGA-GFP TGF-b/SMAD3 reporter, GFP fluorescence, 18 h; TGF-beta stimulated, 500 pg/mL final; 410,000 compounds, 1.2% hits; Potency, µM (titrated, usually from 46.1 µM), without a hit: top-dose activity, negative = inhibition, usual class: inhibitors; further: on the % scale 0 is the no-effect control and ±100 the full control effect; nearly all actives have a fitted effect of over 65% in size
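First, reporter cells (HEPG2 CAGA-GFP) rested 2 h at 37 degrees C. Next, compounds were pinned in and TGF-beta added to 500 pg/mL final. After 18 h, GFP was imaged per cell and summed per well.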
ATXN viability: viability counter-screen for ATXN expression inhibitors; S2 cells (HEK-293 line with an ATXN2-luciferase reporter) viability, CellTiter-Fluor protease fluorescence, 24 h; 400,000 compounds, 0.49% hits; AID 651635; Potency, µM (series often up to 56.7 µM), usual class: cytotoxic; further: nearly all actives have a fitted effect of over 40% in size
ATXN2 expr inh: ATXN2 expression inhibition; HEK-293 ATXN2-luciferase reporter, luminescence, 24 h; Potency, µM (highest dose often 57 µM), for the others: at the top dose activity change, negative = inhibition, most hits filed as inhibitors; 360,000 compounds, 0.72% hits; further: on the % scale 0 is the no-effect control and ±100 the full control effect; nearly all actives have a fitted effect of over 55% in size
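qHTS (up to 57 uM final) was run with 24 h compound exposure of reporter cells at 37 °C. Each well was multiplexed: SteadyGlo luminescence measured ATXN2-luciferase expression after a fluorogenic Gly-Phe-AFC viability readout (25 uM final).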
HepG2 tox: HepG2 cytotoxicity, counter-screen for TGF-b inhibitors; HepG2 CAGA-GFP viability, ATP luminescence, 18 h; Potency, µM (highest dose often 46.1 µM), for the others: at the highest dose activity change, negative = cytotoxicity, most hits filed as cytotoxic; 410,000 compounds, 0.76% hits
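CellTiter-Glo luminescence gave cytotoxicity after 18 hours at 37 degrees C. The cells were HepG2 CAGA-GFP in 1% FBS DMEM, stimulated with 500 pg/mL TGF-beta after compound addition. %Activity was normalised to no-cell wells (complete cell-killing) and DMSO (no toxicity), and curves were fitted and classified.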
HT1080 IDH1KD tx: kills HT-1080 cells with IDH1 knockdown; HT-1080 IDH1 knockdown viability, ATP luminescence, 48 h; Potency, µM (series often up to 46.1 µM), without a hit: at the top dose activity, negative = toxicity, hits mostly cytotoxic; 360,000 compounds, 2% hits;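 further: 0% = DMSO wells and -100% = cell-free medium wells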
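CellTiter-Glo luminescence after 48 h compound exposure at 37 degrees C of IDH1-knockdown HT-1080 cells in 5% FBS RPMI. %Activity scaled between DMSO wells and cell-free media wells, with curves fitted and assigned curve classes.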
Active calls of the source: *; i = inactive; ? = inconclusive; · = no result given; ! = a repeat was not active. The call rests on the fitted dose curve; in most records, active means well fitted curve in the direction sought with a large enough effect; inconclusive means small, poorly fitted or top-dose-only effect, or another doubt; inactive means no such curve, though single readings can be large; an effect the other way counts as inactive or inconclusive. Potency means the concentration at half of the fitted maximal effect.

SMILES | HT1080NT lethal | TGFb SMAD3 inh | ATXN viability | ATXN2 expr inh | HepG2 tox | HT1080 IDH1KD tx
COc1ccc(COc2cc(-c3cccc(OC)c3)nc3ccc(NC(=O)c4ccc(OC)cc4)cc23)cc1 | 5.2µM* | ? | ? | -13% | 18% | 4.6µM*
COc1ccccc1N(CC(O)COc1c(C)cc(C)cc1C)S(=O)(=O)c1ccccc1 (stereo not drawn) | 4% | 13µM* | ? | -17% | 11% | -5%
CC(=O)c1c(C)[nH]c(C(=O)Nc2nc(-c3ccc(Cl)cc3)cs2)c1C | 7% | -1% | i | ? | 16% | 13%
Cc1ccc(C(=O)Nc2ncc(Cc3ccc(SC(F)F)cc3)s2)cc1 | 1.8µM* | ? | ? | -7% | 1% | 2.6µM*
CCc1nc2c(OCc3cc(Cl)cc(Cl)c3)cccn2c1N(C)C(=O)c1ccccc1F | 18µM* | ? | ? | 0% | -38% | ?
Cc1cccc(NC(=O)Cn2nnc(C(=O)NCc3cccs3)c2N)c1C | -18% | 1% | i | -7% | 18µM* | -14%
CSc1nc2ccc(NC(=O)C3=NNC(=O)CC3)cc2s1 | -2% | -28% | ? | · | -9% | -29%
CC1CCN(C(=O)CSc2c3c(nc4cc(Cl)ccc24)CCCC3)CC1 | · | ? | ? | ? | 11µM* | ·
Cc1cc(C)c(S(=O)(=O)NCC2CCC(C(=O)NCCc3ccccc3)CC2)c(C)c1 (stereo not drawn) | · | ? | · | · | -32% | ·
COC(=O)Cc1c[nH]c2cccc(OCC(O)CN(Cc3ccc([N+](=O)[O-])cc3)C(C)(C)C)c12 (stereo not drawn) | 1% | -18% | i | -27% | -39% | -13%
Cc1c(NS(=O)(=O)c2cccs2)cccc1-c1nc2cccnc2s1 | ? | ? | i | · | -11% | 2%
COc1cccc(Cn2cnc(-c3ccccc3OC)c2-c2cccnc2)c1 | ? | · | i | -32% | · | -7%
CC(=O)Nc1ccc(S(=O)(=O)N2CCC(n3c(C)nc4cccnc43)CC2)cc1 | · | -32% | i | 7% | -5% | ·
Cc1ccc(N(Cc2cc(=O)[nH]c3ccccc23)C(=O)CCl)c(C)c1 | 4.6µM* | 18µM* | ? | ? | 22µM* | 5.2µM*
CCc1nc2cc(C(=O)NC3CCS(=O)(=O)C3)cc(NC(=O)c3ccccc3OC)c2n1C (stereo not drawn) | · | · | i | · | · | ·
Cc1nnc(NC(=O)CSc2nccn2-c2ccc(Cl)cc2)s1 | · | -10% | · | · | -27% | ·
COc1ccc(OC)c(C2CC(=O)c3c([nH]c(C(=O)OCC4CCCO4)c3C)C2)c1 (stereo not drawn) | -11% | -2% | ? | -22% | -8% | -15%
C(=C/c1nccc2c1[nH]c1ccccc12)/c1ccc2c(c1)OCO2 | ? | ? | · | 1% | -49% | 16µM*
Cc1ccc(CN2CCOc3ccc(CN4CCN(CCO)CC4)cc3C2)s1 | · | · | i | · | · | ·
CN(C)CCCN(C(=O)c1ccc(C(=O)c2ccccc2)cc1)c1nc2cc3c(cc2s1)OCCO3 | ? | 14µM* | i | -20% | -89% | ?
Cc1cc(Sc2nnc(/N=C/N(C)C)s2)c2ccccc2n1 | 15µM* | 8.9µM* | ? | · | 11µM* | 18µM*
Cc1nc2c(C)cccc2c2c1CCN2c1ccccc1F | -8% | ? | i | ? | -27% | ?
O=C(N/N=C\c1ccc([N+](=O)[O-])s1)c1cncc(Br)c1 | ? | 6.3µM* | 28µM* | 10µM* | 3.5µM* | 6.5µM*
CCN1CCN(CCNC(=O)c2ccc(/C=C3/Sc4ccccc4N(Cc4cccc(Cl)c4)C3=O)cc2)CC1 | 15µM* | ? | 28µM* | 25µM* | 22µM* | ?
Oc1c(C(c2ccccc2F)N2CCN(c3ccccc3F)CC2)sc2nc(-c3ccco3)nn12 (stereo not drawn) | · | ? | i | 16% | -21% | ·
SMILES | HT1080NT lethal | TGFb SMAD3 inh | ATXN viability | ATXN2 expr inh | HepG2 tox | HT1080 IDH1KD tx
CN(C)CCCOC1(Cc2ccccc2)CCCCCC1 | · | · | i | -8% | · | ·
O=C(OCn1ncc(Cl)c(Cl)c1=O)c1ccc(C(F)(F)F)cc1 | ? | -13% | ? | ? | 10µM* | ?
CN[C@@H](C)C(=O)N[C@H]1CN(C(=O)CC(C)C)CC[C@H]2CC[C@@H](C(=O)NC(c3ccccc3)c3ccccc3)N2C1=O | · | · | · | -3% | · | ·
O=S(=O)(c1ccc(-c2cc(C(F)(F)F)on2)s1)N1CCN(c2ccccc2F)CC1 | · | 0% | · | · | -18% | ·
Cc1cnc(CNC(=O)c2c3n(c(C)cc2=O)-c2ccccc2SC(c2ccsc2)C3)cn1 (stereo not drawn) | · | · | i | · | · | ·
O=[N+]([O-])c1ccc(/C=N/N=C/c2ccc([N+](=O)[O-])o2)o1 | 4.6µM* | ? | ? | 17µM* | -16% | 2.9µM*
Cc1nc2c(-c3ccc(Cl)cc3)c(C)[nH]n2c(=O)c1Cc1ccccc1 | ? | 11µM* | ? | ? | 10µM* | ?
Cc1c2cnn(-c3ccccc3)c(=O)c2c(C)n1CC(=O)Nc1ccccc1Br | · | ? | i | 0% | 6% | ·
CCOC(=O)c1c(NC(=O)c2ccc(S(=O)(=O)N3CCC(C)CC3)cc2)sc2c1CCN(C)C2 | · | 46% | · | · | -74% | ·
COc1cc(NC(C)CCCN)c2ncccc2c1 (stereo not drawn) | 16µM* | ? | 13µM*! | ? | -55% | ?
CCN(CC)c1ccc(C(=O)O)cc1 | 2% | -3% | i | · | 0% | -1%
COc1cc(OC)c(OC)cc1CN1CCOc2ccc(CN3C[C@@H](C)O[C@@H](C)C3)cc2C1 | · | · | i | · | · | ·
O=c1cc(-c2cccc3c2Sc2ccccc2S3)oc(N2CCOCC2)c1 | · | · | · | -29% | · | ·
COc1cc(/C=C2\C(=O)ON=C2c2ccccc2)cc(Br)c1O | 16µM* | ? | i | -22% | -57% | ?
Fc1ccc(-n2cc(CNCCc3cccnc3)c(-c3ccccc3Cl)n2)cc1 | 21µM* | ? | ? | -24% | -20% | ?
CC1=C(CO)C(=O)O[C@@H]([C@@H](C)[C@H]2CC[C@H]3[C@@H]4C[C@H]5O[C@]56[C@@H](O)C=CC(=O)[C@]6(C)[C@@H]4CC[C@]23C)C1 | · | · | · | 3.1µM* | · | ·
Cc1cc(Nc2nc3ccccc3nc2Cl)n(-c2ccccc2)n1 | ? | -11% | i | -9% | -1% | 13µM*
CCSc1ccc(-c2cc(NC=O)c3ncc(-c4cccc(C(=O)NCCN(C)C)c4)n3c2)cc1 | 18µM* | ? | i | ? | -91% | ?
CCOC(=O)N1C2=NC(C(=O)OC)=C(C(=O)OC)[C@@H]3N(C)c4ccc(OC)cc4[C@]23C[C@H]1C(=O)OC | 3% | 11% | i | 1% | -3% | 4%
